Compounds with a hit are over-represented: about 9% of the library has one in this group of screens.
KinaseGlo FLuc = Counterscreen for Luciferase (Kinase-Glo TM) Inhibition; Luciferin 4-monooxygenase (Photuris pensylvanica), Q27757; Kinase-Glo luciferase, ATP luminescence, 8 min; Potency, µM (series often up to 38.3 µM), actives largely listed as inhibitors; actives 0.28% (n = 200,000); AID 1379, 2008; active = well fitted curve in the direction sought with a large enough effect; inconclusive = small, poorly fitted or top-dose-only effect, or another doubt; inactive = no such curve, though single readings can be large; an effect the other way counts as inactive or inconclusive; also: nearly all actives have a fitted effect of over 60% in size
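Substrate mix (final 50 mM imidazole pH 7.2, 50 mM KCl, 7 mM MgCl2, 10 uM ATP, 0.01% Tween 20, 0.05% BSA) plus pin-tool compound, then Kinase-Glo detection mix; 8 min ambient, luminescence read.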
IMPase Li inh = qHTS Assay for Identifying the Cell-Membrane Permeable IMPase Inhibitors: Potentiation with Lithium | actives 0.35% (n = 210,000) | Potency, µM (doses to about 59.4 µM), actives largely listed as inhibitors | AID 1457, 2008 | CHO-M1 cells, IP1 TR-FRET (IP-One), carbachol + lithium; active = well fitted curve in the direction sought with a large enough effect; inconclusive = small, poorly fitted or top-dose-only effect, or another doubt; inactive = no such curve, though single readings can be large; an effect the other way counts as inactive or inconclusive;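 also: IP1 builds up when IMPase is blocked and the TR-FRET signal falls; nearly all actives have a fitted effect of over 50% in size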
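Lithium-sensitised IP1 accumulation assay; M1-expressing CHO cells treated 30 min at 37C with compound. Competitive antibody detection by time-resolved FRET followed a 10 min room-temperature lysis step.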
LMNA splice mod = qHTS Assay for Modulators of Lamin A Splicing. Potency, µM (top dose mostly 46.1 µM), actives largely listed as inhibitors. actives 0.01% (n = 200,000). HeLa LMNA splicing GFP/RFP minigene ratio, 48 h. AID 1487, 2009; active = well fitted inhibition curve with a large enough effect in the signal ratio, with a control signal flat, not every such curve was filed as active; inconclusive = small, poorly fitted or top-dose-only effect, or effect the other way, or a change in a side signal; the % refers to the signal ratio
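Read-out is the ratio of GFP to DsRed2 object intensity, acquired by 488 nm laser-scanning cytometry on HeLa lamin A-EGFP minigene reporter cells. Compound incubation 48 hrs at 37 °C in Opti-MEM with 2% FBS; DMSO 0.5% final.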
ALDH1A1 block = qHTS Assay for Inhibitors of Aldehyde Dehydrogenase 1 (ALDH1A1); Purified ALDH1A1, NADH fluorescence, propionaldehyde substrate; Potency, µM (titrated, usually from 75.3 µM), actives largely listed as inhibitors; actives 7.3% (n = 220,000)
HPGD inh = qHTS Assay for Inhibitors of HPGD (15-Hydroxyprostaglandin Dehydrogenase); Potency, µM, actives largely listed as inhibitors; purified HPGD, NADH fluorescence kinetic, PGE2 substrate; AID 894, 2007; actives 4.3% (n = 150,000); 15-hydroxyprostaglandin dehydrogenase [NAD(+)] (Homo sapiens), P15428
Target sequence (P15428 whole entry, looked up): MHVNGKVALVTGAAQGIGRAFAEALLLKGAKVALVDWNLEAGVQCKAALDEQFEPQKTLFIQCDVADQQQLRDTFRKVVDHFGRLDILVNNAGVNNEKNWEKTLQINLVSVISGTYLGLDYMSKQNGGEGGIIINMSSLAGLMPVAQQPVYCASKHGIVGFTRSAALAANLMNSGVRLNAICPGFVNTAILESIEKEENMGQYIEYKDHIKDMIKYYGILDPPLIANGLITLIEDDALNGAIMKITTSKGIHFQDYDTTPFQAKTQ
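20 nM HPGD preincubated 15 min at room temperature with compound in 50 mM Tris-HCl pH 8, 0.01% Tween 20. Started with 1 mM NAD+ and 30 uM prostaglandin E2; NADH fluorescence (360/450 nm) read 5 times over 30-s intervals, last minus first.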
Hits are given with their value; 0 = inactive; ? = inconclusive; - = not tested or not shown; [ ] = remark or other dose. Unless noted, calls follow the shape of the dose curve; as a rule, active = well fitted inhibition curve with a large enough effect (not every such curve was filed as active); inconclusive = small, poorly fitted or top-dose-only effect, or another doubt; inactive = no such curve, though single readings can be large or run the other way.

SMILES	KinaseGlo FLuc	IMPase Li inh	LMNA splice mod	ALDH1A1 block	HPGD inh
CCOc1cc(/C=C/C(=O)O)ccc1OCCO	0	0	0	0	-
Cc1ccccc1Cn1c(Oc2ccccc2F)nc2c1c(=O)n(C)c(=O)n2C	-	-	0	-	-
Cc1cccc(-c2noc(-c3ccoc3C)n2)c1	0	0	0	0	-
COc1ccc(Br)c(C(=O)Nc2cc3c(cc2N2CCCC2)n(C)c(=O)c(=O)n3C)c1	-	-	0	-	-
COc1ccccc1CNC(=O)Cc1ccc(Br)cc1	0	0	0	?	0
CCCNC(=O)C1CNc2ccccc2O1 (stereo not given)	0	0	0	0	25.1µM
CCOc1ccc(N2C(=O)C3Sc4[nH]c(=O)sc4C(/C=C/c4ccccc4)C3C2=O)cc1 (stereo not given)	0	0	0	11µM	0
COc1ccc(-c2csc(N)n2)cc1F	0	0	0	11µM	-
COc1cccc(NC(=S)N2CCn3cccc3C2c2cccnc2)c1 (stereo not given)	0	0	0	14.1µM	-
Cc1nc(Cl)sc1C(=O)Nc1cccc2ccccc12	0	0	0	0	0
Cc1cccc(-n2cc(-c3ccccc3)nc2SCC(=O)Nc2ccccc2Cl)c1	-	-	0	-	-
Cc1ccc(OCC(=O)NCCc2c[nH]c3ccccc23)cc1	0	0	-	0	-
CN=c1scc(-c2ccco2)n1/N=C/c1ccc(O)c(O)c1	0	0	0	28µM	-
CCCCc1ccc(N2C(=O)[C@@H]3C(CC(N)=O)NC4(C(=O)Nc5ccc(F)cc54)[C@@H]3C2=O)cc1 (stereo not given in full)	0	0	0	14.1µM	0
Cc1ccc2c(c1)CC[C@H]1CC(=O)CC[C@@]21C	0	0	-	?	0
CS(=O)(=O)Nc1ccc(S(=O)(=O)Nc2nccs2)cc1	0	0	0	0	0
CCCN1C(=O)C(Cc2nc3ccccc3c(=O)n2C)c2ccccc21 (stereo not given)	0	0	0	0.282µM	0
Cc1ccc(C(=O)CSc2nnc(-c3ccccc3N)n2C)cc1	0	0	?	11.2µM	0
COc1ccc2c(Cl)c(C(=O)N/N=C3\CCCC(=O)C3)sc2c1	0	0	-	4.5µM	-
CCOC(=O)C1Oc2ccccc2C(c2ccoc2)=C1C(=O)OC (stereo not given)	0	0	-	0	0
O=C(N=Nc1c(O)[nH]c2ccccc12)c1ccc(CN2CCOCC2)cc1	0	0	0	0	-
COC(=O)N[C@@H](c1cccc(C)c1)C(C(C)=O)C(=O)OC (stereo not given in full)	0	0	-	0	0
COc1cc(C(O)CO)ccc1OS(=O)(=O)O (stereo not given)	0	0	0	0	0
COc1cccc(/C=N/n2c(-c3n[nH]c4c3CCC4)n[nH]c2=S)c1O	0	0	0	?	?
CC(C)C(NC(=O)CC12CC3CC(CC(C3)C1)C2)C(=O)O (stereo not given)	0	0	0	0	0
SMILES	KinaseGlo FLuc	IMPase Li inh	LMNA splice mod	ALDH1A1 block	HPGD inh
O=C1NC(=O)C2(COC(c3cccc([N+](=O)[O-])c3)OC2)S1 (stereo not given)	0	0	0	?	-
Cc1cccc(NC(=O)c2cc(CN3CCOCC3)on2)c1C	-	-	0	-	-
CCCc1nc2c(nnn2Cc2ccccc2F)c(=O)[nH]1	0	0	0	0	28µM
CCOc1ccccc1N1CCN(C2=C(NS(=O)(=O)c3cccs3)C(=O)c3ccccc3C2=O)CC1	0	0	0	10µM	0
Cc1cccc(-c2nnc3n2N=C(c2ccccc2Br)CS3)c1	0	0	?	?	2.5µM
CCCCc1nnc(SCc2ccc(OCC)cc2)n1N	0	0	?	0	25µM
COc1ccc(C)c2sc(=NC(=O)c3ccccc3)n(C)c12	13µM	0	0	?	?

Source: PubChem
